Data published in PubChem BioAssay AID1159580 (chemical genetic matrix, 2015).
Among all 5,500 compounds or so, about 2,000 (36%) were called active. Inconclusive results (about 18%) are left out. Cut-off read from the data, not from the text of the source: active = normalized growth mostly below about 0.91 (no sharp cut-off); inconclusive = no clear call, values can overlap the other calls; inactive = mostly above about 0.92. The list shows a part of the results.

Assay: chemical genetic growth profiling, strain panel (AID 1159580);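 note: tested at 20 µM; growth read once vehicle control cultures reached saturation at 30 °C; 1 = growth at the plate median or of vehicle wells; lower values mean less growth of the strain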
Conditions: growth OD
[1] = S. cerevisiae deletion strains, locus YDR150W, strain NUM1, active compounds read low
[2] = S. cerevisiae deletion strains, locus YPL055C, strain LGE1, active compounds read low
[3] = S. cerevisiae deletion strains, locus YPL241C, strain CIN2, active compounds read low
[4] = S. cerevisiae deletion strains, locus YAL013W, strain DEP1, active compounds read low
[5] = S. cerevisiae deletion strains, locus YBR229C, strain ROT2, active compounds read low
[6] = S. cerevisiae deletion strains, locus YDL101C, strain DUN1, active compounds read low
[7] = S. cerevisiae deletion strains, locus YDL134C, strain PPH21, active compounds read low
[8] = S. cerevisiae deletion strains, locus YEL061C, strain CIN8, active compounds read low
[9] = S. cerevisiae deletion strains, locus YGR078C, strain PAC10, active compounds read low
[10] = S. cerevisiae deletion strains, locus YHR030C, strain SLT2, active compounds read low
[11] = S. cerevisiae deletion strains, locus YHR087W, strain rtc3, active compounds read low
[12] = S. cerevisiae deletion strains, locus YJR043C, strain POL32, active compounds read low
[13] = S. cerevisiae deletion strains, locus YJR075W, strain HOC1, active compounds read low
[14] = S. cerevisiae deletion strains, locus YKL190W, strain CNB1, active compounds read low
[15] = S. cerevisiae deletion strains, locus YLR039C, strain RIC1, active compounds read low
[16] = S. cerevisiae deletion strains, locus YLR058C, strain SHM2 (second series), active compounds read low
[17] = S. cerevisiae deletion strains, locus YLR085C, strain ARP6, active compounds read low
[18] = S. cerevisiae deletion strains, locus YLR262C, strain YPT6, active compounds read low
[19] = S. cerevisiae deletion strains, locus YML094W, strain GIM5, active compounds read low
[20] = S. cerevisiae deletion strains, locus YMR219W, strain ESC1, active compounds read low
[21] = S. cerevisiae deletion strains, locus YMR263W, strain SAP30, active compounds read low
[22] = S. cerevisiae deletion strains, locus YMR307W, strain GAS1, active compounds read low
[23] = S. cerevisiae deletion strains, locus YNL153C, strain GIM3, active compounds read low
[24] = S. cerevisiae deletion strains, locus YNL298W, strain CLA4 (second series), active compounds read low
[25] = S. cerevisiae deletion strains, locus YNL322C, strain KRE1, active compounds read low
[26] = S. cerevisiae deletion strains, locus YNR030W, strain Alg12, active compounds read low
[27] = S. cerevisiae deletion strains, locus YPR135W, strain CTF4, active compounds read low

Measured: normalized growth

O=C(O)CCC/C=C\C[C@@H]1[C@@H](/C=C/[C@H](O)C2Cc3ccccc3C2)[C@@H](F)C[C@@H]1O
inactive: S. cerevisiae deletion strains, locus YAL040C, strain CLN3, active compounds read low 0.995 | S. cerevisiae deletion strains, locus YCL061C, strain MRC1 (second series), active compounds read low 0.998 | [1] 1.01 | S. cerevisiae deletion strains, locus YDR363W, strain ESC2, active compounds read low 0.993 | S. cerevisiae deletion strains, locus YER002W, strain NOP16, active compounds read low 0.988 | S. cerevisiae deletion strains, locus YNL175C, strain NOP13, active compounds read low 0.982 | S. cerevisiae deletion strains, locus YNL197C, strain WHI3, active compounds read low 0.989 | S. cerevisiae deletion strains, locus YNL224C, strain SQS1, active compounds read low 0.969 | S. cerevisiae deletion strains, locus YOR083W, strain WHI5 (second series), active compounds read low 1.02 | [2] 0.99 | [3] 0.996

Cc1cc(N=CNO)c2ccccc2n1
inactive: [4] 1 | [5] 0.994 | S. cerevisiae deletion strains, locus YCL061C, strain MRC1, active compounds read low 0.976 | [6] 0.966 | [7] 0.997 | [1] 0.938 | [8] 0.999 | [9] 0.981 | S. cerevisiae deletion strains, locus YGR229C, strain SMI1, active compounds read low 1.01 | [10] 0.869 | [11] 1.04 | [12] 0.959 | [13] 1 | [14] 0.997 | [15] 0.959 | [16] 0.989 | [17] 0.932 | [18] 0.988 | [19] 1.01 | [20] 1 | [21] 0.994 | [22] 1.19 | S. cerevisiae deletion strains, locus YNL128W, strain TEP1, active compounds read low 0.966 | [23] 0.987 | [24] 0.919 | [25] 0.962 | [26] 0.982 | [2] 1.04 | [3] 0.966 | [27] 0.955

CCCCc1ccc(N=CNO)c(C)c1
inactive: S. cerevisiae deletion strains, locus YAR019C, strain CDC15, active compounds read low 0.985 | S. cerevisiae deletion strains, locus YBL105C, strain PKC1, active compounds read low 1.01 | S. cerevisiae deletion strains, locus YBR135W, strain CKS1, active compounds read low 0.983 | S. cerevisiae deletion strains, locus YBR136W, strain MEC1, active compounds read low 0.976 | S. cerevisiae deletion strains, locus YBR160W, strain CDC28, active compounds read low 0.996 | S. cerevisiae deletion strains, locus YDL017W, strain CDC7, active compounds read low 0.997 | S. cerevisiae deletion strains, locus YDL028C, strain MPS1, active compounds read low 0.974 | [6] 0.914 | S. cerevisiae deletion strains, locus YDL108W, strain KIN28, active compounds read low 0.974 | S. cerevisiae deletion strains, locus YDL132W, strain cdc53, active compounds read low 0.977 | S. cerevisiae deletion strains, locus YDR052C, strain DBF4, active compounds read low 0.995 | S. cerevisiae deletion strains, locus YDR054C, strain cdc34, active compounds read low 0.967 | S. cerevisiae deletion strains, locus YDR226W, strain ADK1, active compounds read low 0.986 | S. cerevisiae deletion strains, locus YFL009W, strain cdc4, active compounds read low 0.986 | S. cerevisiae deletion strains, locus YFL029C, strain CAK1, active compounds read low 0.977 | S. cerevisiae deletion strains, locus YFR003C, strain YPI1, active compounds read low 0.99 | S. cerevisiae deletion strains, locus YFR028C, strain CDC14, active compounds read low 0.967 | S. cerevisiae deletion strains, locus YGR092W, strain DBF2, active compounds read low 0.575 | S. cerevisiae deletion strains, locus YIL147C, strain SLN1, active compounds read low 0.985 | S. cerevisiae deletion strains, locus YJL128C, strain PBS2, active compounds read low 0.982 | S. cerevisiae deletion strains, locus YJR016C, strain ILV3, active compounds read low 0.996 | S. cerevisiae deletion strains, locus YKL193C, strain SDS22, active compounds read low 0.978 | S. cerevisiae deletion strains, locus YMR001C, strain CDC5, active compounds read low 0.982 | S. cerevisiae deletion strains, locus YMR277W, strain FCP1, active compounds read low 0.977 | S. cerevisiae deletion strains, locus YNL006W, strain LST8, active compounds read low 1 | S. cerevisiae deletion strains, locus YNL161W, strain CBK1, active compounds read low 0.992 | S. cerevisiae deletion strains, locus YNL207W, strain RIO2, active compounds read low 0.968 | S. cerevisiae deletion strains, locus YNL222W, strain SSU72, active compounds read low 0.985 | S. cerevisiae deletion strains, locus YOL078W, strain AVO1, active compounds read low 0.948 | S. cerevisiae deletion strains, locus YOR329C, strain SCD5, active compounds read low 0.993 | S. cerevisiae deletion strains, locus YPL209C, strain IPL1, active compounds read low 0.993 | S. cerevisiae deletion strains, locus YPR025C, strain CCL1, active compounds read low 0.993 | S. cerevisiae deletion strains, locus YPR106W, strain ISR1, active compounds read low 0.989 | S. cerevisiae deletion strains, locus YPR111W, strain DBF20, active compounds read low 0.995 | S. cerevisiae deletion strains, strain NNK1, active compounds read low 0.974 | S. cerevisiae deletion strains, strain TSCII, active compounds read low 0.964
active: S. cerevisiae deletion strains, locus YDL214C, strain PRR2, active compounds read low 0.427 | S. cerevisiae deletion strains, locus YDR477W, strain SNF1, active compounds read low 0.463 | S. cerevisiae deletion strains, locus YER123W, strain YCK3, active compounds read low 0.242 | S. cerevisiae deletion strains, locus YER133W, strain GLC7, active compounds read low 0.41 | S. cerevisiae deletion strains, locus YFR019W, strain FAB1, active compounds read low 0.255 | S. cerevisiae deletion strains, locus YGR040W, strain KSS1, active compounds read low 0.485 | S. cerevisiae deletion strains, locus YGR052W, strain FMP48, active compounds read low 0.246 | [10] 0.225 | S. cerevisiae deletion strains, locus YHR079C, strain IRE1, active compounds read low 0.146 | S. cerevisiae deletion strains, locus YHR082C, strain KSP1, active compounds read low 0.362 | S. cerevisiae deletion strains, locus YHR205W, strain SCH9, active compounds read low 0.475 | S. cerevisiae deletion strains, locus YJL095W, strain BCK1, active compounds read low 0.178 | S. cerevisiae deletion strains, locus YJL157C, strain FAR1, active compounds read low 0.45 | S. cerevisiae deletion strains, locus YJR066W, strain TOR1 (second series), active compounds read low 0.181 | S. cerevisiae deletion strains, locus YJR066W, strain TOR1, active compounds read low 0.236 | S. cerevisiae deletion strains, locus YKL048C, strain ELM1, active compounds read low 0.604 | S. cerevisiae deletion strains, locus YKL067W, strain YNK1, active compounds read low 0.48 | S. cerevisiae deletion strains, locus YKL101W, strain HSL1, active compounds read low 0.488 | S. cerevisiae deletion strains, locus YKL203C, strain TOR2, active compounds read low 0.391 | S. cerevisiae deletion strains, locus YLR113W, strain HOG1, active compounds read low 0.259 | S. cerevisiae deletion strains, locus YLR133W, strain CKI1, active compounds read low 0.558 | S. cerevisiae deletion strains, locus YLR403W, strain SFP1, active compounds read low 0.465 | S. cerevisiae deletion strains, locus YML070W, strain DAK1, active compounds read low 0.321 | S. cerevisiae deletion strains, locus YMR205C, strain PFK2 (second series), active compounds read low 0.558 | S. cerevisiae deletion strains, locus YNL020C, strain ARK1, active compounds read low 0.529 | S. cerevisiae deletion strains, locus YNL183C, strain NPR1, active compounds read low 0.229 | S. cerevisiae deletion strains, locus YNL307C, strain MCK1 (second series), active compounds read low 0.452 | S. cerevisiae deletion strains, locus YOL136C, strain PFK27, active compounds read low 0.358 | S. cerevisiae deletion strains, locus YOR061W, strain CKA2, active compounds read low 0.528 | S. cerevisiae deletion strains, locus YOR119C, strain RIO1, active compounds read low 0.332 | S. cerevisiae deletion strains, locus YOR231W, strain MKK1, active compounds read low 0.281 | S. cerevisiae deletion strains, locus YPL031C, strain PHO85, active compounds read low 0.444 | S. cerevisiae deletion strains, locus YPL153C, strain RAD53, active compounds read low 0.369 | S. cerevisiae deletion strains, locus YPL204W, strain HRR25, active compounds read low 0.418 | S. cerevisiae deletion strains, locus YPL256C, strain CLN2, active compounds read low 0.267

COC(=O)c1c(OC)ccc(N=CNO)c1OC
inactive: [4] 1 | [5] 0.982 | [6] 0.993 | [7] 1.01 | [1] 0.962 | [8] 1.01 | [9] 1 | [10] 1.05 | [11] 0.986 | S. cerevisiae deletion strains, locus YJL187C, strain SWE1, active compounds read low 0.985 | [12] 1 | [13] 0.976 | [14] 1.01 | [15] 1.02 | [16] 1 | [17] 0.999 | [18] 0.997 | [19] 0.993 | [20] 0.999 | [21] 0.926 | [22] 0.94 | [23] 0.989 | [24] 1.03 | [25] 1 | [26] 0.996 | [2] 0.888 | [3] 1.01 | [27] 1.07 | S. cerevisiae strains, strain wild type, active compounds read low 1.03
